Measured values from PubChem BioAssay.
Active and inactive are the calls of the source.

Columns and labels:
[1] = small molecules captured by biotinylated probe aFSTL3 – biochemical, small-molecule microarray, fluorescence 635/667, stem cell growth factor project, primary screen (AID 1064); conditions: higher = more signal;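 note: measures binding of the biotinylated anti-FSTL3 antibody to printed compounds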
[2] = binders from COS7 lysate, DM2A8 probe, primary screen, torsin A project, cell lysate, small-molecule microarray, fluorescence 635/667 (AID 1065); conditions: higher = more signal, COS7 lysate expressing mutant human TOR1A
[3] = small molecules captured by biotinylated probe aFGF2 – biochemical, small-molecule microarray, fluorescence 635/667, stem cell growth factor project, primary screen (AID 1067); conditions: higher = more signal;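 note: measures binding of biotinylated aFGF2 protein to printed compounds on slides; z-score merges feature fluorescence and signal-to-noise across triplicate slides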
[4] = small molecules captured by biotinylated probe aFGF10 – biochemical, small-molecule microarray, fluorescence 635/667, stem cell growth factor project, primary screen (AID 1071); conditions: higher = more signal;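 note: score merges 667 nm spot intensity and signal to noise from triplicate slides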
[5] = target: Neurogenic locus notch homolog protein 2 (Homo sapiens) (UniProt Q04721); assay: small molecules binding Notch2 protein – biochemical, small-molecule microarray, 635 nm fluorescence, stem cell growth factors, primary screen (AID 1073); conditions: higher = more signal
[6] = target: Pro-neuregulin-1, membrane-bound isoform (Homo sapiens) (UniProt Q02297); assay: small molecules binding neuregulin-1 protein – biochemical, small-molecule microarray, fluorescence 635/667, psychiatric disease protein project, primary screen (AID 1075); conditions: NRG1 binding, 635 nm fluorescence, higher = more signal;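 note: score combines 667 nm spot fluorescence with signal to noise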
Sequence of Pro-neuregulin-1, membrane-bound isoform (Homo sapiens) (Q02297 whole entry, looked up, the tested form may be a part, canonical isoform): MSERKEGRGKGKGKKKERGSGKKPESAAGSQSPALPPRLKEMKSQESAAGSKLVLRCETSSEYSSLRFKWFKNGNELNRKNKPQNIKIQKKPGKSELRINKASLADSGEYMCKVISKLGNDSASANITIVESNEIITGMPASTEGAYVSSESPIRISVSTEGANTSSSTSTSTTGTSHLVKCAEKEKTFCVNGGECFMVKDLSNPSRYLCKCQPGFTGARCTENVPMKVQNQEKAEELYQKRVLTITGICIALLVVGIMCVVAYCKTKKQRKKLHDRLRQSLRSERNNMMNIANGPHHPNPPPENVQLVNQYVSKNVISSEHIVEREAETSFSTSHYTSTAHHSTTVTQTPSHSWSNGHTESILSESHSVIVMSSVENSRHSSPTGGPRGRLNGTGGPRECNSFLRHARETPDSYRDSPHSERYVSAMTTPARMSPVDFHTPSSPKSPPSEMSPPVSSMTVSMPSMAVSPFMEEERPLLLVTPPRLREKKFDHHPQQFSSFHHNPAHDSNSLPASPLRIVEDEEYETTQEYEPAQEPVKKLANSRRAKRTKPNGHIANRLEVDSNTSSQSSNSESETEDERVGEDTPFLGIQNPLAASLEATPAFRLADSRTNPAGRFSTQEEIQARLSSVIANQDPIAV

[7] = system: Neuregulin-1 EGF-like domain; assay: small molecules binding NRG1 EGF domain – biochemical, small-molecule microarray, 635 nm fluorescence, primary screen (AID 1081); conditions: higher = more signal;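 note: binding of the protein to compounds printed on small-molecule microarray slides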
[8] = FRG1 expression reporter modulators in myotubes – cell-based, C2C12 myotubes, firefly/Renilla luciferase, luminescence, FRG1 inhibition for FSHD, primary screen (AID 1084); conditions: FRG1 promoter luciferase, higher = more signal, called active from +8 up or from −8 down
[9] = small molecules captured by biotinylated probe aFST – biochemical, small-molecule microarray, fluorescence 635/667, stem cell growth factor project, primary screen (AID 1086); conditions: higher = more signal;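 note: score merges 667 nm fluorescence with signal-to-noise of each printed compound spot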
[10] = binders of probe aHhip on microarray, primary screen, stem cell growth factor project, biochemical, small-molecule microarray, fluorescence 635/667 (AID 1087); conditions: higher = more signal;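 note: score merges spot fluorescence at 667nm with spot signal to noise ratio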
[11] = system: PRMT1 (protein arginine N-methyltransferase 1); assay: small molecules binding arginine methyltransferase PRMT1 – biochemical, small-molecule microarray, 635 nm fluorescence, primary screen (AID 1088); conditions: higher = more signal;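 note: binding of Prmt1 protein to compounds spotted on small-molecule microarray slides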
[12] = growth effects on S. cerevisiae YJM789 – YJM789 clinical isolate, OD600, 24 h, basal, primary screen (AID 1089); conditions: higher = more signal, called active from +8 up or from −8 down;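 note: growth of clinical yeast isolate S. cerevisiae YJM 789 seeded 1000 cells per well; test concentration not given here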
[13] = S. pombe growth modifiers, basal conditions – strain 972, OD600, 24 h, no modulator, primary screen (AID 1090);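 note: basal condition with compound alone and no growth modifier present; test concentration not given here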; conditions: S. pombe 972 growth, higher = more signal, called active from +8 up or from −8 down
[14] = budding yeast growth modifiers under rapamycin – strain BY4716, OD600, 96 h, primary screen (AID 1091); note: test concentration not given here; conditions: S. cerevisiae BY4716 + rapamycin, higher = more signal, called active from +8 up or from −8 down
[15] = target: Torsin-1A-interacting protein 2 (Homo sapiens) (UniProt Q8NFQ8); assay: small molecules binding lysate-expressed LULL1 – cell lysate, human LULL1 lysate, 635/667 nm fluorescence, primary screen (AID 1092); conditions: small-molecule microarray, hLULL1 lysate binding, 635 nm fluorescence; higher = more signal;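 note: probe is lysate of COS7 cells overexpressing human LULL1; score merges per-feature 667 nm fluorescence with signal-to-noise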
Sequence of Torsin-1A-interacting protein 2 (Homo sapiens) (Q8NFQ8 whole entry, looked up): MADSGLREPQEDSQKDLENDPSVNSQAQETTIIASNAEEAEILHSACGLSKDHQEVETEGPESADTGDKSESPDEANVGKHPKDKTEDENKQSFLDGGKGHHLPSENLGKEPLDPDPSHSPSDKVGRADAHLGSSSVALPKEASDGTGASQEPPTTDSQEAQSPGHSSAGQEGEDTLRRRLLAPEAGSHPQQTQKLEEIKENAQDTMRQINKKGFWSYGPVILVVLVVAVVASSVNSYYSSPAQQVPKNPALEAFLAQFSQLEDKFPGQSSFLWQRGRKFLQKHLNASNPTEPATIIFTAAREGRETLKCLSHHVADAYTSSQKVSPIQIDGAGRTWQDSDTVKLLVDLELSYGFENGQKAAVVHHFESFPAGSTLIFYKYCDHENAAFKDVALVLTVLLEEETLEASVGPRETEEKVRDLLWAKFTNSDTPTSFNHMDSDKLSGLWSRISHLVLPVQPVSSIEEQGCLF

[16] = optical density change of DRC41 E. coli – strain DRC41, OD650, 24 h, E. coli filamentation project, primary screen (AID 1093);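 note: MC1000 strain lacking acrAB efflux and sulA so SOS filamentation is blocked; test concentration not given here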; conditions: E. coli DRC41 growth, higher = more signal, called active from +8 up or from −8 down
[17] = probe aLefty2 binding to arrayed compounds – biochemical, biotinylated probe, 635/667 nm fluorescence, primary screen (AID 1094); conditions: small-molecule microarray, higher = more signal;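 note: score merges spot fluorescence near 667 nm with spot signal-to-noise ratio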
[18] = system: Noggin (protein binding on small-molecule microarray); assay: small molecules binding Noggin protein – biochemical, 635/667 nm fluorescence, primary screen (AID 1095); conditions: 635 nm fluorescence, higher = more signal;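 note: score merges 667 nm feature fluorescence with signal to noise over triplicate slides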
[19] = target: Neurogenic locus notch homolog protein 3 (Homo sapiens) (UniProt Q9UM47); assay: small molecules binding NOTCH3 protein – biochemical, 635/667 nm fluorescence, primary screen (AID 1096); conditions: small-molecule microarray, 635 nm fluorescence, higher = more signal
Sequence of Neurogenic locus notch homolog protein 3 (Homo sapiens) (Q9UM47 whole entry, looked up): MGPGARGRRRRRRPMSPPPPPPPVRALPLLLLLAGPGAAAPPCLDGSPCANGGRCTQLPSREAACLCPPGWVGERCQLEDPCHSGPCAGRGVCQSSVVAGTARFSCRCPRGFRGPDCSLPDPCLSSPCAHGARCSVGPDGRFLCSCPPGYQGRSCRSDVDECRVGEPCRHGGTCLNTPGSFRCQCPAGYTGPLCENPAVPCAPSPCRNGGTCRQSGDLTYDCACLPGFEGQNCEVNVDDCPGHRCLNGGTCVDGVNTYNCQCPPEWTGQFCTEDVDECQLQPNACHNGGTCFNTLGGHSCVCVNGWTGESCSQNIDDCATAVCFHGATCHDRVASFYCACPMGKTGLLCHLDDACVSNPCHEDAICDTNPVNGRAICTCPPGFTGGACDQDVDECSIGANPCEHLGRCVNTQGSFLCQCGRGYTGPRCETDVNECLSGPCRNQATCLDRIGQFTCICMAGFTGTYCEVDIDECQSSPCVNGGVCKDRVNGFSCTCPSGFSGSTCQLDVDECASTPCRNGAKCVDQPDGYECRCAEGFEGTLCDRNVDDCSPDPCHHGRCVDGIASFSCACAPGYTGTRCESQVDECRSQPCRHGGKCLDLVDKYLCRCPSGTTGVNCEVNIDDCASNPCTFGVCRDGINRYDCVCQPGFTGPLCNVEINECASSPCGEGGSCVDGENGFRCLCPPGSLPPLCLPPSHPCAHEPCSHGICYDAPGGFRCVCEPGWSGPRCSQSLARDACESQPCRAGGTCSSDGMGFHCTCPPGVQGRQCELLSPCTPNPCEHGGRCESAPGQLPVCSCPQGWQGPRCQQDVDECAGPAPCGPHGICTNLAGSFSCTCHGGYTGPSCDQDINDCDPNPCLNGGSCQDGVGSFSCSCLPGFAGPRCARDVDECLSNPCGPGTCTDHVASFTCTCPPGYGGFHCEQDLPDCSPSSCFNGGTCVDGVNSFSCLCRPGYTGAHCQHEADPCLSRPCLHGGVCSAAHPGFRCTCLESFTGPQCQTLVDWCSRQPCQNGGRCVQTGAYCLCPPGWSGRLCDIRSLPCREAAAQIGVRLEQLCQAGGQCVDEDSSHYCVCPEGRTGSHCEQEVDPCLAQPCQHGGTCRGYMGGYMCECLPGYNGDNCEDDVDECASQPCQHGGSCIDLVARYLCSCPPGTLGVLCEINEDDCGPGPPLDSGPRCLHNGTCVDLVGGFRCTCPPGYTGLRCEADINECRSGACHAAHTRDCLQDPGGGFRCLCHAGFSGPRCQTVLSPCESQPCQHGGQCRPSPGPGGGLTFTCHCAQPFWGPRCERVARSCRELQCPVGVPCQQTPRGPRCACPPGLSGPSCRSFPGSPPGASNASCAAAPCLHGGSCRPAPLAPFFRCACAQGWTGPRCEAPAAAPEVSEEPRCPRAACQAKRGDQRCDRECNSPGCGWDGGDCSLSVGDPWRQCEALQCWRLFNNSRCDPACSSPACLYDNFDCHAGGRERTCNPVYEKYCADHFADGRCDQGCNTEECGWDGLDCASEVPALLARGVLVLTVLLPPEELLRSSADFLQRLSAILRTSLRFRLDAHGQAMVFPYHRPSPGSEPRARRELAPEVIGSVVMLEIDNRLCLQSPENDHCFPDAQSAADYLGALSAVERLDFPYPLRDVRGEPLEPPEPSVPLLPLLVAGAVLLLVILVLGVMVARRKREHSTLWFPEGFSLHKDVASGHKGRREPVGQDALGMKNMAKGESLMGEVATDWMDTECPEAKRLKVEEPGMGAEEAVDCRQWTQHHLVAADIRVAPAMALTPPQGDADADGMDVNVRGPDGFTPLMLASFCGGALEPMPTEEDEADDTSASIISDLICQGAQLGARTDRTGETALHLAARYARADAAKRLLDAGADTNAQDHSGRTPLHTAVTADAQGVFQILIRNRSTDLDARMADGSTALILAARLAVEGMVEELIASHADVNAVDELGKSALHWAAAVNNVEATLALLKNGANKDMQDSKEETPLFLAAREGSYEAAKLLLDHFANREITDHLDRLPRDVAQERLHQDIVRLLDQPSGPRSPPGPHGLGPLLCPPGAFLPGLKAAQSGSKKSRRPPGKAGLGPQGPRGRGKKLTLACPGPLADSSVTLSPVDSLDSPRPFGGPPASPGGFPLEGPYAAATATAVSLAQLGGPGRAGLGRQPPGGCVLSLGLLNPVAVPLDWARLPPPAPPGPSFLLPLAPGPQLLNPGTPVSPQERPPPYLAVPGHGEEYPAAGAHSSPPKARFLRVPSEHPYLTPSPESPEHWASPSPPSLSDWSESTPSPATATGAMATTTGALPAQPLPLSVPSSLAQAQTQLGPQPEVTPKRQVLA

[20] = probe aEGFR binding to arrayed compounds – biochemical, biotinylated probe, 635/667 nm fluorescence, primary screen (AID 1097); conditions: small-molecule microarray, higher = more signal;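 note: probe is a biotinylated anti-EGFR antibody binding compounds printed on slides; score combines fluorescence near 667 nm and signal to noise of each spot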

Structure (SMILES)	composite z-score [1]	composite z-score [2]	composite z-score [3]	composite z-score [4]	composite z-score [5]	composite z-score [6]	composite z-score [7]	z-score [8]	composite z-score [9]	composite z-score [10]	composite z-score [11]	z-score [12]	z-score [13]	z-score [14]	composite z-score [15]	z-score [16]	composite z-score [17]	composite z-score [18]	composite z-score [19]	composite z-score [20]
CC(C)C(CO)N1C(=O)[C@@H]2C3C(=O)OCCC/C=C\[C@H]3OC23C=CCN(Cc2ccccc2)C(=O)[C@@H]13 (stereo not given in full)	0.598	-0.217	-0.0744	0.648	-0.376	1.43	1.58	0.597 (inactive)	-0.406	-0.134	-0.928	-0.43 (inactive)	-0.912 (inactive)	-0.542 (inactive)	1.18	1.3 (inactive)	-0.0598	-0.989	-0.0928	-0.148
O=C(N1CCOCC1)[C@@]1(Cc2ccccc2)COC(c2ccc(OCCCO)cc2)=N1	1.06	0.615	0.0094	0.64	0.763	1.49	1.06	-1.28 (inactive)	0.48	0.264	0.88	-0.731 (inactive)	-5.55 (inactive)	-1.39 (inactive)	2.95	2.88 (inactive)	0.588	-0.622	0.116	0.518
CCCNC(=O)[C@@]1(Sc2ccc(C)cc2)CC(=O)N(Cc2ccccc2Cl)[C@@H]1c1ccc(CO)cc1I	0.746	-1.23	-0.127	-0.391	-1.13	1.4	0.895	-1.6 (inactive)	0.0493	0.106	0.16	-1.17 (inactive)	-3.81 (inactive)	1.82 (inactive)	2.08	0.545 (inactive)	0.328	-1.24	-0.502	-0.267
CCCC[C@H]1C[C@@H]1[C@@H]1N(C(C)=O)[C@H](c2cccc(OC)c2)CC12CC2	0.116	-0.303	-0.0235	0.186	0.798	-0.106	-0.175	1.8 (inactive)	0.657	-0.0645	-0.383	-0.872 (inactive)	-8.39 (active)	-1.82 (inactive)	0.755	-0.563 (inactive)	0.116	-0.502	-0.27	0.0192
